In the library only some 7.4% were active in any assay of this set; here they are far more common.
HEK cytotox – HEK 293 cell cytotoxicity | HEK 293 viability, ATP luminescence (CellTiter-Glo), 48-72 h | Potency, µM (doses to about 115 µM), for inactives: at the highest dose activity change, negative = cytotoxicity, most hits filed as inhibitors | 94,000 compounds, 6.6% hits | AID 1345083; note: nearly all actives have a fitted effect of over 60% in size
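Cells seeded first (HEK 293, 250 cells/well), then compound added by pintool. Incubation ran 48 or 72 hr at 37 degree Celsius. CellTiter-Glo was added and luminescence imaged after 10 min at room temperature.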
SNCA viab count – reduces viability of HEK-293 SNCA reporter cells; 150,000 compounds, 0.12% hits; Potency, µM (series often up to 57.1 µM), for the others: at the highest dose activity change, negative = cytotoxicity, most hits filed as cytotoxic; AID 1671193; HEK-293-SNCA-luc viability, GF-AFC fluorescence, 24 h;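 note: 0% = DMSO-treated cells and -100% = medium-only wells without cells; nearly all actives have a fitted effect of over 30% in size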
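Cytotoxicity counterscreen: after 24 h compound treatment of genome-edited SNCA-luciferase HEK-293 cells, live-cell protease substrate GF-AFC read by fluorescence after 30 min; activity scaled between DMSO (0%) and medium-only (-100%), curves Hill-fitted.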
NPR1 antag – blocks ANP-stimulated signaling of human Npr1 receptor. HEK293 hNpr1 GloSensor cGMP, ANP-stimulated luminescence. P16066. 76,000 compounds, 1.6% hits. AID 1347048. Potency, µM (highest dose often 46.3 µM), for the others: at the highest dose activity change, negative = inhibition, usual class: inhibitors; calls by dose curve; note: nearly all actives have a fitted effect of over 60% in size
Target sequence (P16066 whole entry, looked up): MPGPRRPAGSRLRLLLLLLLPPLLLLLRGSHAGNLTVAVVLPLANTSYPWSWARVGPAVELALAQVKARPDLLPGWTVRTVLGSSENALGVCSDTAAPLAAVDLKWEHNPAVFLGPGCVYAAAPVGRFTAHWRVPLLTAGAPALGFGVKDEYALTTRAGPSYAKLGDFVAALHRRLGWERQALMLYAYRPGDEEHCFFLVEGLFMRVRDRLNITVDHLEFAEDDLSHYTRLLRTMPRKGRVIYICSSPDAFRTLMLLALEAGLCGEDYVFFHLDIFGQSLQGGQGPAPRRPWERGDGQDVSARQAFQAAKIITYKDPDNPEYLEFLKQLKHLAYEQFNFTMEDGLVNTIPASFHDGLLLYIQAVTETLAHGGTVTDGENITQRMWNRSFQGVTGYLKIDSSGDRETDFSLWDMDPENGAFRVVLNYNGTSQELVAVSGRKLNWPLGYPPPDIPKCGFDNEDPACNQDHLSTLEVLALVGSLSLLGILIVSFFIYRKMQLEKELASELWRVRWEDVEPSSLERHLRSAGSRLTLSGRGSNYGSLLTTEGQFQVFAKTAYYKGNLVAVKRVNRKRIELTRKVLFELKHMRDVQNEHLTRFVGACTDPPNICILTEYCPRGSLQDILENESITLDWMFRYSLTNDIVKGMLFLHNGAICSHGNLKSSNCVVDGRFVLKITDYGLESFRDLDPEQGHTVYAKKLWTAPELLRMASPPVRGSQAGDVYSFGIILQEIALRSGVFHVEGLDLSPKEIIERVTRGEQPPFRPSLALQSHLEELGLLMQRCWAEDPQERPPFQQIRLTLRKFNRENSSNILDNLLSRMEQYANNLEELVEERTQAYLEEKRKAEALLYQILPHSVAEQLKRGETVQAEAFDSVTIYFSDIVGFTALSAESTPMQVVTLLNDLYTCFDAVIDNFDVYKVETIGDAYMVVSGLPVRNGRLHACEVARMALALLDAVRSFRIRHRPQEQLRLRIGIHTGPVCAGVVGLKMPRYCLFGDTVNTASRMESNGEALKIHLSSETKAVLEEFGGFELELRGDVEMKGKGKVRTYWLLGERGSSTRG
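Compound pre-incubated 30 min at room temperature on GloSensor-loaded HEK293 cells stably carrying hNpr1 and the pGS-40F cGMP biosensor. Stimulation uses hNppA at 0.1 nM final; luminescence is taken at baseline and 20 min post-agonist.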
3T3 cytotox – kills NIH 3T3 cells; NIH 3T3 viability, CellTiter-Glo ATP luminescence, 48-72 h; Potency, µM (titrated, usually from 96.7 µM), inactives show at the top dose activity change, negative = cytotoxicity, hits mostly inhibitors; 94,000 compounds, 4.3% hits; note: nearly all actives have a fitted effect of over 55% in size
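Viability of NIH 3T3 cells after 48 or 72 hr compound treatment at 37 °C was assessed by CellTiter-Glo, with luminescence imaged following a 10 min room-temperature step.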
SNCA expr inhib – SNCA gene expression inhibition; HEK-293 SNCA-luciferase knock-in, luminescence, 24 h; Potency, µM (titrated, usually from 57.2 µM), without a hit: top-dose activity change, negative = inhibition, most hits filed as inhibitors; 140,000 compounds, 0.17% hits; AID 1671194;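 note: plate controls were DMSO cells for no effect and cell-free wells for full effect; nearly all actives have a fitted effect of over 45% in size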
FLuc inh – Photinus pyralis luciferase inhibition; P08659; purified P. pyralis luciferase, luminescence, biochemical; Potency, µM (titrated, usually from 115 µM), actives largely listed as inhibitors; 76,000 compounds, 2.5% hits; AID 1347043; note: nearly all actives have a fitted effect of over 65% in size
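Cell-free enzyme assay, 10nM P. pyralis luciferase, luciferin and ATP each at 10uM. Inhibition profiled over a 6-point titration, read as luminescence.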
* = called active by the depositor; i = inactive; ? = inconclusive; . = no result given; ! = not active in a repeat; [ ] = another dose, or the depositor's remark. Unless noted, calls come from the whole dose curve; as a rule, active = well fitted curve in the direction sought with a large enough effect; inconclusive = small, poorly fitted or top-dose-only effect, or another doubt; inactive = no such curve, though single readings can be large; an effect the other way counts as inactive or inconclusive. Unless noted, % is set by controls: 0 for no effect and ±100 for the full control effect; potency is the fitted concentration of half-maximal effect.

SMILES	HEK cytotox	SNCA viab count	NPR1 antag	3T3 cytotox	SNCA expr inhib	FLuc inh
Cc1cc(C)cc(NC(=O)c2ccc3c(c2)N(C)C2CCCN2C3=O)c1 (stereo not given)	71µM*	-11%[12.5 µM]	9%	-26%	65%	i
O=C(N1CCC[C@H]1c1nc(-c2ccccc2Cl)no1)C1(c2ccccc2)CC1	?	-17%	-19%	?	50%	22µM*
CC(=O)N(C)C1(c2ccccc2)CCN(CCC[C@]2(c3ccc(Cl)c(Cl)c3)CCCN(C(=O)c3ccccc3)C2)CC1	.	2.2µM*!	.	.	1.7µM*	.
CCc1ccc(C(=O)N2CCC(c3cc(-c4cccc(OC)c4)n[nH]3)CC2)cc1	45µM*	8%	?	?	33%	i
COc1ccc(OC)c(NC(=O)CSc2c3c(nc4cc(Cl)ccc24)CCCC3)c1	.	-6%	.	.	2%	.
Cc1ccc(Nc2ccnc(N3CCC(C(=O)N4CCC(Cc5ccccc5)CC4)CC3)n2)cc1	35µM*	-1%[12.5 µM]	.	?	-12%	.
COc1ccc(-c2noc(-c3cccn3CC(=O)Nc3ccccc3F)n2)cc1F	-4%	-3%	2%	5%	41%	i
Cc1nccn1CCCC(=O)N[C@@H]1CCOC[C@H]1OCC(=O)O	-8%	-4%	0%	-14%	5%	i
CO[C@H]1[C@H](NC(=O)CCc2cccnc2)c2ccccc2C12CCNCC2	-21%	2%	3%	-12%	?	i
Cc1ccc(NC(=O)Nc2ccc(C)n(CC(=O)Nc3ccccc3)c2=O)cc1	8%	12%	0%	i	88%	0.79µM*
COc1ccc2ccc(OCc3nc(C(=O)N4CCCNC(=O)C4)co3)cc2c1	?	2%	?	?	-23%	?
COCCNC(=O)[C@@H]1C[C@@H](O)CN1C1CCN(C(=O)c2ccccc2)CC1	-20%	2%	-2%	-6%	5%	i
CC(C)(C)NC(=O)NCc1nnc2n1C(C(=O)NCc1ccccc1Cl)CC2 (stereo not given)	-6%	4%	.	-29%	-7%	.
COc1ccc(-c2[nH]nc3ncc(-c4ccc(F)cc4OC)nc23)c(C)c1	?	0%[87.6 µM]	-15%[70.6 µM]	?	-7%[87.6 µM]	i
O=C(c1ccc(F)c(F)c1)N1CCCN(c2cc(-c3ccc(F)cc3)[nH]n2)CC1	?	1%	-14%	-5%	28%	i
O=C(NC1CC(c2nnc(CO)n2C2CC2)C1)c1nc2ccccc2[nH]1 (stereo not given)	-5%	11%	-16%	-17%	-21%	i
CCCc1nc(C)c2c(=O)[nH]c(-c3cc(S(=O)(=O)N4CCN(CC)CC4)ccc3OCC)nn12	.	27µM*!	.	.	?	.
O=C(NC1CCN(c2cc(-c3cccs3)[nH]n2)CC1)c1ccc(Cl)cc1	?	1%	-17%	?	3%	i
COc1cccc(CN2CCC(Cc3ncc(C)n3Cc3ccccc3)C2)c1 (stereo not given)	45µM*	-23%	-19%	35µM*	?	i
Cc1cccc(N2Cc3c(NCCCc4ccccc4)ncnc3N(C)CC2=O)c1	?	-18%	.	45µM*	-7%	.
CN(C)C(=O)c1ccc2c(c1)NC(C)(COc1ccc3[nH]ccc3c1)CO2 (stereo not given)	?	1%[87.6 µM]	-14%[70.6 µM]	-16%[138 µM]	-16%[87.6 µM]	i
O=C(C1COc2ccccc2O1)N1CCc2onc(-c3cccc(F)c3)c2C1 (stereo not given)	-28%	10%	-29%	?	18%	i
Cc1cc(C)c(CNC(=O)c2cc(-c3ccnn3C)cc3c2OCCN3C)c(=O)[nH]1	-30%[172 µM]	1%[87.6 µM]	5%[70.6 µM]	?	18%[87.6 µM]	i
CSc1cccc(NC(=O)Cn2nc3c(cc2=O)CCCCC3)c1	?	?	4%	?	30%	?
Cc1cccc(-c2nc3ccc(C(=O)NC4CCCCC4)cc3o2)n1	i	1%	.	-6%	10%	.
SMILES	HEK cytotox	SNCA viab count	NPR1 antag	3T3 cytotox	SNCA expr inhib	FLuc inh
Cc1ccc(-c2nnc3ccc(NCc4cccs4)nn23)nc1	100µM*	-3%[87.6 µM]	-12%[70.6 µM]	?	36%[87.6 µM]	i
COc1ccc(CN2CCNc3cc(Nc4ccccc4)ncc3C2)cc1O	100µM*	-29%[87.6 µM]	-12%[70.6 µM]	79µM*	?	i
CC(C)N[C@H]1C[C@@H](Cc2cc(-c3ccccc3)on2)C1(C)C	63µM*	-16%[87.6 µM]	4%[70.6 µM]	63µM*	101%[87.6 µM]	?
CN(Cc1ccc(F)cc1)C(=O)C1(c2ccc(Cl)cc2)CCOCC1	?	-9%	.	?	8%	.
CC(C(=O)N1CCN(c2cc(-c3ccccc3)[nH]n2)CC1)c1ccccc1 (stereo not given)	?	-5%	-18%	?	7%	i
Cc1ccccc1-c1cc(-c2c(C)noc2C)cc2c1C(=O)N(C)C2	?	-19%[87.6 µM]	-1%[70.6 µM]	?	41%[87.6 µM]	i
CN1CCCC2(C1)CN(Cc1cccnc1)c1ccc(C(=O)NCc3cccs3)cc12 (stereo not given)	?	2%[87.6 µM]	6%[70.6 µM]	?	-1%[87.6 µM]	i
COc1ccc(CN2CCCC3(C2)C(=NC2CCCC2)NC(=O)N3c2cccnc2)cc1 (stereo not given)	-10%	5%	.	22µM*	-25%	.
O=C(CCC1CCN(c2cc(NC3CC3)ncn2)CC1)NCc1ccc(F)cc1F	?	-6%	?	?	3.5µM*	?
COc1ccc(S(=O)(=O)Nc2ccc3n(c2=O)C[C@H]2C[C@@H]3CN(C(=O)Nc3cc(OC)cc(OC)c3)C2)cc1	-2%	-13%	1%	50µM*	4%	i
CCOc1ccc(C(=O)NC2CCN(c3cnn(CCOC)c(=O)c3)CC2)cc1	-23%	-20%	-14%	-21%	26%	i
C[C@H]1CCCN1C(=O)c1nnc(COc2ccccc2)n1-c1ccccc1	?	-4%[87.6 µM]	-13%[70.6 µM]	89µM*	6%[87.6 µM]	i
O=C(NC1CCCN(c2cc(-c3ccccc3)[nH]n2)C1)c1cccc(F)c1 (stereo not given)	25µM*	-15%	0%	?	42%	?
CS(=O)(=O)Nc1ccc(C2(C(=O)NCc3ccc(F)cc3)CCCCC2)cc1	-8%	0%	3%	-12%	-5%	i
O=c1cc(-c2cccnc2)oc2c(-c3cn[nH]c3)nccc12	-23%[230 µM]	6%[87.6 µM]	1%[70.6 µM]	8.9µM*	-14%[87.6 µM]	i
CC(NC(=O)c1csc2nc(-c3cccc(C(F)(F)F)c3)cn12)c1ccncn1 (stereo not given)	?	4%	0%	?	47%	40µM*

High-throughput results: PubChem, National Center for Advancing Translational Sciences (NCATS)
